PNC inhibitor: blocks assembly of the perinucleolar compartment. PC3M PTB-GFP, PNC prevalence imaging, 16 h; stronger effect = lower value. activity change (PNC), negative = inhibition, % at 10 µM. 140,000 tested, 3.1% active. AID 2417;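 active = readout at or below -70, meaning at least 70% loss of cells showing the perinucleolar compartment, a nuclear body marking cancer cells; inconclusive = readout between -30 and a set limit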;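 also: plate controls were DMSO wells for no effect and camptothecin positive control wells for full effect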
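PC3M cells stably expressing PTB-GFP, 750–1000 cells/well, treated 16 h at 37 °C with compound (23 nl of library stock), in duplicate. After paraformaldehyde fixation and Hoechst stain, imaged at 20x; PNC prevalence scored by image analysis.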
ALDH1A1 block: ALDH1A1 (human) enzyme inhibition. P00352. Purified ALDH1A1, NADH fluorescence, propionaldehyde substrate. Potency, µM (series often up to 75.3 µM), inactives show top-dose activity, negative = inhibition, most hits filed as inhibitors. 220,000 tested, 7.3% active. AID 1030; active = well fitted inhibition curve with a large enough effect, not every such curve was filed as active; inconclusive = small, poorly fitted or top-dose-only effect, or another doubt; inactive = no such curve, though single readings can be large or run the other way;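 also: potency is read from the fitted curve at half-maximal effect; plate controls were no enzyme wells and a reference inhibitor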
Target sequence (P00352 whole entry, looked up): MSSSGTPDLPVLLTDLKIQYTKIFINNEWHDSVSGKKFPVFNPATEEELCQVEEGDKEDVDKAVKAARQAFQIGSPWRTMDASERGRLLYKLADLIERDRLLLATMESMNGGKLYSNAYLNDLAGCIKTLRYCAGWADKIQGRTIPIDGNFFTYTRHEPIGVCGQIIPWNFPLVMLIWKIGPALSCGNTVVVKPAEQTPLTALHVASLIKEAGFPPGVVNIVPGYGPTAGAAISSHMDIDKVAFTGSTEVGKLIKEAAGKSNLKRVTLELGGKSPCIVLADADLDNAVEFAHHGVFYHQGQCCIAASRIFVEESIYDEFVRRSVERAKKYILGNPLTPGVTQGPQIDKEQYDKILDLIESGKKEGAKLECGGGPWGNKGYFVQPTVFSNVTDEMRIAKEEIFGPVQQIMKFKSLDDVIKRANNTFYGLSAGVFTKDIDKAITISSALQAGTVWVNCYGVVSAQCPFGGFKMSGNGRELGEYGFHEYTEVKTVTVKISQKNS
12-hLO inh: 12-hLO (ALOX12) enzyme inhibition | P18054 | purified 12-hLO, xylenol orange hydroperoxide absorbance | Potency, µM (top dose mostly 57.1 µM), without a hit: at the top dose activity change, negative = inhibition, hits mostly inhibitors | 150,000 tested, 0.12% active; also: potency is read from the fitted curve at half-maximal effect; nearly all actives have a fitted effect of over 55% in size
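Hydroperoxide output read as Fe(III)-xylenol orange absorbance, 573-to-405 nm ratio, after 30 min reaction with 40 uM arachidonic acid. Enzyme: 150 nM purified human 12hLO, 15 min compound preincubation; 25 mM Hepes pH 7.0, room temperature.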
HPGD block: inhibitors of human 15-hydroxyprostaglandin dehydrogenase (HPGD); Potency, µM, inactives show top-dose activity change, negative = inhibition, most hits filed as inhibitors; 150,000 tested, 4.3% active; purified HPGD, NADH fluorescence kinetic, PGE2 substrate; active = well fitted inhibition curve with a large enough effect, not every such curve was filed as active; inconclusive = small, poorly fitted or top-dose-only effect, or another doubt; inactive = no such curve, though single readings can be large or run the other way; also: potency is read from the fitted curve at half-maximal effect
Target sequence (P15428 whole entry, looked up): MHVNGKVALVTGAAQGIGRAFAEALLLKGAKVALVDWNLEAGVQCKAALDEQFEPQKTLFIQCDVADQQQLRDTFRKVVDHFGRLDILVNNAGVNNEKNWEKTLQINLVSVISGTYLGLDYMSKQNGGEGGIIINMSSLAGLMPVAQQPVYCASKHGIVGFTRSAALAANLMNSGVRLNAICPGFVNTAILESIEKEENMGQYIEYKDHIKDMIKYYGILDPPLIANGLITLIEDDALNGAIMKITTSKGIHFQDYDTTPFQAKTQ
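NADH formation kinetics: reaction with 30 uM PGE2 and 1 mM NAD+ (final), 20 nM enzyme, Tris-HCl pH 8 with Tween 20, after 15 min compound preincubation at room temperature. Fluorescence change, last versus first of five reads.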
IMPase Li cell: IMPase inhibition in cells with lithium potentiation; CHO-M1 cells, IP1 TR-FRET (IP-One), carbachol + lithium; Potency, µM (highest dose often 59.4 µM), for inactives: at the highest dose activity, negative = IMPase inhibition, actives largely listed as inhibitors; 210,000 tested, 0.35% active;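 also: IP1 builds up when IMPase is blocked and the TR-FRET signal falls; potency is read from the fitted curve at half-maximal effect; plate controls were basal vehicle for no effect and high inhibitor control for full effect; nearly all actives have a fitted effect of over 50% in size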
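IP1 accumulation measured by competitive TR-FRET in lysed CHO-M1 cells after 30 min compound exposure at 37C, with a small lithium addition to potentiate weak responses. Hill-equation AC50 from ratio and donor-channel data.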
IMPase inh: cell-permeable inhibitors of inositol monophosphatase (IMPase); CHO-M1 cells, IP1 accumulation, HTRF TR-FRET ratio; AID 901; 120,000 tested, under 10 active; inhibition (IP1 accumulation), % at 46.1 µM; P97697; active = well fitted curve in the direction sought with a large enough effect in the signal ratio, not every such curve was filed as active; inconclusive = small, poorly fitted or top-dose-only effect, or a change in a side signal; inactive = no such curve, though single readings can be large or run the other way; the % refers to the signal ratio;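 also: cells stimulated with carbachol in lithium chloride buffer; plate controls were DMSO basal wells for no effect and reference inhibitor wells for full effect; higher means more IMPase inhibition seen as more IP1 and lower FRET ratio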
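The IP-One HTRF competitive assay in carbachol-stimulated CHO-M1 cells quantifies cellular IP1. Compounds spanned up to 46 uM final, and activity is expressed as AC50 from concentration-response fits of the ratio and donor data.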
Active calls of the source: *; ? = inconclusive; . = not tested or not shown; ! = a repeat was not active; [ ] = another dose, or the depositor's remark. An excerpt weighted towards active compounds, which were near 11% of everything screened. Unless noted, calls follow the shape of the dose curve; as a rule, active = well fitted curve in the direction sought with a large enough effect; inconclusive = small, poorly fitted or top-dose-only effect, or another doubt; inactive = no such curve, though single readings can be large; an effect the other way counts as inactive or inconclusive. Unless noted, % is scaled to controls: 0 for no effect and ±100 for the full control effect.

SMILES	PNC inhibitor	ALDH1A1 block	12-hLO inh	HPGD block	IMPase Li cell	IMPase inh
Oc1cccc(CN2CCCCC2)c1	1	4%	1%	-6%	5%	.
COc1ccc(CCNC(=O)c2ccc(CSc3ccccc3)o2)cc1	.	3.5µM*	.	.	-1%	.
Cc1cccc2sc(N(CCCN(C)C)C(=O)c3nc4ccccc4s3)nc12	-118*	?	-1%	?	-3%	.
c1ccc(-n2c(SCC3CCCCO3)nnc2-c2cnccn2)cc1 (configuration not stated)	-28	?	-4%	28µM*	-9%[38.3 µM]	3
COC(=O)[C@@]1(Cc2ccc(OC)cc2)[C@H]2c3cc(C(=O)N4CCCC4)n(Cc4ccc(C)c(F)c4F)c3C[C@H]2CN1C(=O)c1ccccc1	.	-4%	-8%	-15%	10%	.
C=CCOC(=O)/C=C/NC(=O)/C=C/C=C/CCCCCCCC(C)O (configuration not stated)	.	-5%[13.5 µM]	.	.	.	.
COc1ccc(CC(=S)N2CCOCC2)cc1OC	65	10%	4%	-8%	-3%[38.3 µM]	-4
N/C(=N\OC(=O)Oc1ccccc1)c1ccc([N+](=O)[O-])cc1	-121*	1%	-4%	-2%	-2%	.
COc1ccc(C(=O)c2ccc(OC)c(Br)c2)cc1Br	?	20µM*	-1%	-16%	1%	.
Cc1nc(-c2ccc(-n3nncc3-c3ccco3)cc2)cs1	.	25µM*	.	.	.	.
COc1ccc(CNc2ncncc2-c2ccccc2C(F)(F)F)c(OC)c1	.	-5%	.	.	8%	.
CC(C)NC[C@@H](O)COc1ccccc1-n1cccc1	.	-2%	2%	1%	2%	-1
CCOc1ccc(C(=O)c2cccs2)cc1	17	1%	0%	16µM*	-12%[38.3 µM]	-3
COc1cccc(/C=C2\SC(=S)N(N3C(=O)CCCC3=O)C2=O)c1	.	?	.	.	13%	.
Cc1noc(C)c1-c1cncnc1-n1ccnc1	.	8%	.	.	-14%	.
COc1ccc(Oc2ncc3nc(-c4cccc(C#N)c4)c(=O)n(CCC#N)c3n2)cc1	.	?	.	.	23%	.
CC(C)C(=O)NC(c1ccco1)c1ccc2cccnc2c1O (configuration not stated)	-25	14%	10µM*	-6%	6%[38.3 µM]	6
CCN(CCCNC(=O)CCNC(=O)Cn1ccc2ccccc2c1=O)c1ccccc1	-94*	?	-3%	-26%	13%[38.3 µM]	2
Cn1c(=O)[nH]c(=O)c2c1nc(N1CCOCC1)n2CCSc1nc2ccccc2[nH]1	-4	4%	-6%	-10%	-15%[38.3 µM]	-19
CO[C@@H]1COC(=O)CC=C[C@@H](C)[C@@H]2C=C[C@H](O)[C@@H](COC(=O)[C@H](C)NC(=O)CC=C[C@H]1C)O2	.	1%[13.5 µM]	.	.	.	.
O=C1N=C(O)CN1/N=C\c1ccc(-c2ccc([N+](=O)[O-])cc2)o1	.	-1%	-6%	-24%	13%	-2
Cc1cc(C(=O)Nc2cccc(C(=O)O)c2)c(C)o1	-18	-4%	6%	-3%	9%[38.3 µM]	-3
CC(=O)N1CCN(c2ccc([N+](=O)[O-])c(NCC3CCCO3)c2)CC1 (configuration not stated)	79	5%	-9%	-12%	6%[38.3 µM]	11
CCC(=O)N1CCN(c2ccc(NC(=O)c3ccc(N4CCCC4)c([N+](=O)[O-])c3)cc2)CC1	20	-14%	-2%	-4%	6%	.
CCN(CC)CCOc1ccc2c(c1)C(=NO)c1cc(OCCN(CC)CC)ccc1-2	7	0%	2%	-7%	-5%[38.3 µM]	9
SMILES	PNC inhibitor	ALDH1A1 block	12-hLO inh	HPGD block	IMPase Li cell	IMPase inh
COc1cccc(NC(=O)/C=C/c2ccco2)c1	.	25µM*	.	.	6%	.
COc1ccc(Cl)cc1C(=O)NC(=S)Nc1cc(-c2nc3ccccc3[nH]2)ccc1C	9	4µM*	-25%	-17%	3%[38.3 µM]	8
O=C(COc1ccccc1-c1ccccc1)NN=C1CCCC1	.	11µM*	.	.	26%	.
CCn1c(SCC(=O)N2CCCc3ccccc32)nnc1-c1ccoc1C	-100*	-5%	2%	-13%	4%	4
N#CCCSc1nc(N2CCOCC2)c2c(c1C#N)CCCC2	?	13µM*	-4%	-4%	3%[38.3 µM]	-31
Cc1ccc(O)c(N=Nc2ccccc2)n1	.	?	-17%	22µM*!	16%	16
CCCCc1nc2c(c3c1C[C@H](C)OC3)CN(S(=O)(=O)c1c(C)noc1C)CC2	.	-9%[13.5 µM]	-2%[11.4 µM]	-9%	4%	.
Cc1nn(-c2ccccc2)c(Cl)c1C(=O)Nc1nnc(C2CCCC2)s1	-85*	2.8µM*	-6%	-19%	17%[38.3 µM]	7
Cc1cc2cc(C(c3nnnn3Cc3ccco3)N3CCc4ccccc43)c(=O)[nH]c2cc1C (configuration not stated)	-6	7.9µM*	?	.	.	6
CCCCN(C(=O)c1ccc2c(c1)OCO2)c1ccccc1	.	14µM*	.	.	24%	.
COc1cccc(Cn2c(=O)cnc3cnc(Nc4ccccc4)nc32)c1	.	6%	.	.	12%	.
Cc1ccc(C2CC(=O)n3nc(-c4ccc(Cl)cc4)nc3S2)cc1 (configuration not stated)	.	.	.	.	.	7
Cc1ccc(N2C(=O)c3sc4nnc(C)c(=O)n4c3C2=O)cc1	15	18µM*	4%	-18%	19%[38.3 µM]	-1
Cc1cccc(Cn2cnc3c(nnn3Cc3ccc(F)cc3)c2=O)c1	58	5%	-4%	14µM*	10%[38.3 µM]	8
CCC(=O)NC1Cc2ccccc2C(c2ccccc2)C1 (configuration not stated)	.	-6%	.	.	4%	.
CCN(CC)S(=O)(=O)c1cc(C(=O)OCC(=O)c2ccc3c(c2)NC(=O)CO3)ccc1Cl	8	?	-2%	-5%	15%[38.3 µM]	14
Cc1nccn1Cc1cccc2ccccc12	-21	10%	3%	-12%	30%[38.3 µM]	1
C=CCOc1ccc(CC(=O)O)cc1Cl	.	15%	-5%[0.00818 µM]	-10%	5%	.
COc1cc(/C=C2\N=C3CCCCCN3C2=O)ccc1O	?	?	-8%	-28%	50%[38.3 µM]	27
